Test [1] can be described thus: stimulators of nuclear beta-catenin in C2C12, primary screen, imaging, WNT3A-conditioned medium, mouse C2C12, NPC library (AID 1117326; in the data active means nuclear beta-catenin stimulation mostly above about 4.2%, no sharp cut-off; inactive means mostly below about 10%; further: reference of the scale not given here). The conditions noted are these: stronger effect = higher value.
The nature of test [2]: stimulators of insulin release from INS-1E, primary screen, cell-based, 5 mM glucose, NPC library (AID 1117329;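 active means compound raises insulin release from rat beta cells at 5 mM glucose, no numeric limit stated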; further: reference of the scale not given here). The note with it: rat INS-1E insulin secretion, at 10 µM, stronger effect = higher value.
Test [3] is described as follows: growth inhibition of GSK3B-pretreated HCT116 cells – cell-based, CellTiter-Glo, 0.2 to 20 µM (AID 1117336;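 active means compounds lowering colon cancer cell viability after pretreatment blocking the GSK3B kinase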). The note with it: HCT116 viability after GSK3B inhibitor, at 20 µM, stronger effect = higher value. Background: In ATP-based viability assays light output follows the ATP content of the culture.
The nature of test [4]: inhibition of endothelial tube formation, primary screen, imaging, VEGF stimulated, CD31 staining, tube area, NPC library (AID 1117340). The conditions noted are these: VEGF-stimulated ADSC/ECFC co-culture, at 10 µM, stronger effect = higher value.
The nature of test [5]: glucagon-like peptide 1 release enhancers, primary assay, NCI-H716 cell line, NPC library (AID 1117341;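 active means compound raises GLP1 secretion from the human gut endocrine cells, with no numeric limit stated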; further: reference of the scale not given here). The note with it: NCI-H716 cells, at 10 µM, stronger effect = higher value.
A short description of test [6]: HCT116 colon cancer cell growth inhibition, primary screen, CellTiter-Glo luminescence, NPC library (AID 1117342;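 active means compounds that lower survival of HCT116 colon cancer cells in the luminescence readout, no numeric limit stated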). The conditions noted are these: at 20 µM (top of the series).
A short description of test [7]: CellTiter-Glo luminescent readout of SW480 viability loss, NPC library primary (AID 1117343;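 active means compounds that lower viability of the colon cancer cells in the luminescence readout, with no numeric limit stated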). The note with it: CellTiter-Glo luminescence; at 20 µM (top of the series).
A short description of test [8]: decreased DLD-1 cellular survival, CellTiter-Glo luminescent readout, NPC compound collection, primary HTS (AID 1117346;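 active means compounds that lower survival of DLD-1 colon cancer cells in the luminescence readout, no cutoff given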). The note with it: DLD-1 viability, CellTiter-Glo luminescence; at 20 µM (top of the series).

Activity calls are given as the source filed them.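 How the source made its calls, unless noted: active means compound that reduces growth-factor-driven endothelial tube area in a mixed cell culture, no cutoff stated; inactive means the rest.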

Take `CCCCCCCCCCCCCCCCCC(=O)OCC(O)CO` (stereo not given): the nuclear beta-catenin stimulation in test [1] (at 10 µM) is -0.4% (inactive); in test [1] (stimulation, at 2 µM) it was 1.7%. The insulin secretion stimulation in test [2] was 2.1% (inactive). Also, in test [3], the viability decrease is 1% (inactive). The tube area decrease in test [4] was -4.1% (inactive). Besides, the GLP1 secretion stimulation in test [5] was -0.3% (inactive). In addition, the inhibition of viability in test [6] is 2.77% (inactive). Also, the figures for the viability decrease (inhibition) in test [7] and in test [8] were -13.8% (inactive) and -7.2% (inactive), respectively.

In the case of `CCCOC(C(=O)OC1CCN(C)CC1)(c1ccccc1)c1ccccc1`, the nuclear beta-catenin stimulation is 0.8% (inactive) in test [1] (at 10 µM) and 1.5% in test [1] (stimulation, at 2 µM). For the same molecule, the insulin secretion stimulation in test [2] is 0.3% (inactive). Also, the viability decrease in test [3] was 54.2% (active). In test [4], the tube area decrease is 19.1% (inactive). The GLP1 secretion stimulation in test [5] was 21.3% (active). The inhibition of viability in test [6] was 84.8% (active). For the same molecule, the viability decrease (inhibition) in test [7] is 107% (active); in test [8], 57.7% (active).

With `Cc1ncc(COP(=O)(O)O)c(C=O)c1O`, the nuclear beta-catenin stimulation in test [1] (at 10 µM) was -1.1% (inactive); in test [1] (stimulation, at 2 µM) it was -0.2%. Also, the insulin secretion stimulation in test [2] was -0.8% (inactive). Moreover, the viability decrease in test [3] is 9.5% (inactive). Further, the tube area decrease in test [4] is -0.4% (inactive). For the same molecule, in test [5], the GLP1 secretion stimulation was -1.1% (inactive). In addition, in test [6], the inhibition of viability is 4.63% (inactive). For the same molecule, the viability decrease (inhibition) is -1.4% (inactive) in test [7] and 3.4% (inactive) in test [8].

Take `CCCCCCCCCCCCCCCC[N+](C)(C)Cc1ccccc1`: the nuclear beta-catenin stimulation is 38.6% (inactive) in test [1] (at 10 µM) and 0.7% in test [1] (stimulation, at 2 µM). Besides, the insulin secretion stimulation in test [2] is 1% (inactive). For the same molecule, the viability decrease in test [3] was 99.3% (active). In addition, the tube area decrease in test [4] was 109% (active). For the same molecule, the GLP1 secretion stimulation in test [5] is -4.3% (inactive). Besides, the inhibition of viability in test [6] was 99.2% (active). Besides, the viability decrease (inhibition) in test [7] is 101% (active); in test [8], 102% (active).

Consider `C/C(=N\O)c1ccc(OCC(=O)N2CCCCC2)cc1`, for which the nuclear beta-catenin stimulation in test [1] (at 10 µM) is 0.1% (inactive); in test [1] (stimulation, at 2 µM), -1.1%. Also, the insulin secretion stimulation in test [2] was 3.05% (inactive). In addition, the viability decrease in test [3] was 17.3% (inactive). In test [4], the tube area decrease was -6.2% (inactive). In addition, the GLP1 secretion stimulation in test [5] is 0.1% (inactive). In addition, the inhibition of viability in test [6] was 13.8% (inactive). Also, the viability decrease (inhibition) in test [7] was -2.5% (inactive); in test [8] it was -0.4% (inactive).

Regarding `C/C=C/C=N/NC(=O)c1ccncc1`, the nuclear beta-catenin stimulation is 0.2% (inactive) in test [1] (at 10 µM) and 0.6% in test [1] (stimulation, at 2 µM). For the same molecule, the insulin secretion stimulation in test [2] was -2.2% (inactive). Besides, the viability decrease in test [3] was -6.2% (inactive). The tube area decrease in test [4] was 6% (inactive). In test [5], the GLP1 secretion stimulation is -0.1% (inactive). In addition, the inhibition of viability in test [6] was 17% (inactive). The viability decrease (inhibition) in test [7] is 27.7% (inactive); in test [8], -3.65% (inactive).

For `COc1cc(C=C2CCC/C(=C\c3ccc(O)c(OC)c3)C2=O)ccc1O`, the nuclear beta-catenin stimulation was 118% (active) in test [1] (at 10 µM) and 4.1% in test [1] (stimulation, at 2 µM). Also, in test [2], the insulin secretion stimulation was 11.1% (inactive). Moreover, the viability decrease in test [3] is 99.1% (active). Besides, in test [4], the tube area decrease was 106% (active). Further, in test [5], the GLP1 secretion stimulation was -3% (inactive). Further, in test [6], the inhibition of viability was 99.5% (active). Moreover, the viability decrease (inhibition) in test [7] is 103% (active); in test [8], 101% (active).

Take `O=C1CC(c2ccc(Cl)cc2)CC(=O)N1`: the nuclear beta-catenin stimulation is -1.1% (inactive) in test [1] (at 10 µM) and -2.3% in test [1] (stimulation, at 2 µM). Further, in test [2], the insulin secretion stimulation was 1.8% (inactive). Also, in test [3], the viability decrease was 2.1% (inactive). For the same molecule, in test [4], the tube area decrease is -4.2% (active). For the same molecule, the GLP1 secretion stimulation in test [5] was 3.8% (inactive). For the same molecule, the inhibition of viability in test [6] was 20.4% (inactive). Also, the viability decrease (inhibition) was -4.9% (inactive) in test [7] and 6.7% (inactive) in test [8].

Consider `COc1cc(C(=O)OC(COCCC(C)C)CN2CCOCC2)cc(OC)c1OC` (stereo not given), for which the nuclear beta-catenin stimulation in test [1] (at 10 µM) was 0.4% (inactive); in test [1] (stimulation, at 2 µM) it was 2.6%. Besides, the insulin secretion stimulation in test [2] was 1.9% (inactive). In addition, the viability decrease in test [3] was -9.2% (inactive). In addition, the tube area decrease in test [4] was 0.7% (inactive). The GLP1 secretion stimulation in test [5] is 13.1% (inactive). Also, the inhibition of viability in test [6] is 18.4% (inactive). Also, the viability decrease (inhibition) in test [7] was 39.2% (inactive); in test [8] it was 2.2% (inactive).

With `Cc1ccc(S(=O)(=O)NC(=O)NC2CCCCCCC2)cc1`, the nuclear beta-catenin stimulation is -0.3% (inactive) in test [1] (at 10 µM) and 0.1% in test [1] (stimulation, at 2 µM). For the same molecule, the insulin secretion stimulation in test [2] is 18.5% (inactive). Moreover, the viability decrease in test [3] is 11.2% (inactive). In test [4], the tube area decrease is 14.5% (inactive). Besides, the GLP1 secretion stimulation in test [5] was 3.1% (inactive). In test [6], the inhibition of viability was -9.1% (inactive). The viability decrease (inhibition) in test [7] was 36.4% (inactive); in test [8], 12.9% (inactive).

As to `NCC(=O)O`, the nuclear beta-catenin stimulation is 2.3% (inactive) in test [1] (at 10 µM) and 4% in test [1] (stimulation, at 2 µM). Also, in test [2], the insulin secretion stimulation is -2.4% (inactive). The viability decrease in test [3] is 1.6% (inactive). Also, the tube area decrease in test [4] was -10.9% (inactive). For the same molecule, in test [5], the GLP1 secretion stimulation was 1.3% (inactive). For the same molecule, the inhibition of viability in test [6] is -28% (inactive). The figures for the viability decrease (inhibition) in test [7] and in test [8] were -6.3% (inactive) and 7.4% (inactive), respectively.

On to `O=C(OCCN1CCOCC1)c1cccnc1Nc1cccc(C(F)(F)F)c1`, for which the nuclear beta-catenin stimulation in test [1] (at 10 µM) is 1.2% (inactive); in test [1] (stimulation, at 2 µM), -0.8%. Also, in test [2], the insulin secretion stimulation was -0.1% (inactive). For the same molecule, the viability decrease in test [3] is 42% (inactive). In addition, the tube area decrease in test [4] was 8.9% (inactive). For the same molecule, the GLP1 secretion stimulation in test [5] is 3.6% (inactive). In test [6], the inhibition of viability is 55.9% (active). Further, the results for the viability decrease (inhibition) in test [7] and in test [8] were 62.3% (active) and 28.3% (inactive), respectively.

Consider `CN(C)C(=O)CNC(=O)Cc1ccccc1`, for which the nuclear beta-catenin stimulation was -0.3% (inactive) in test [1] (at 10 µM) and 2.4% in test [1] (stimulation, at 2 µM). For the same molecule, the insulin secretion stimulation in test [2] was 2.5% (inactive). The viability decrease in test [3] was 4.9% (inactive). In addition, the tube area decrease in test [4] was 7.1% (inactive). In test [5], the GLP1 secretion stimulation is -1.3% (inactive). Also, the inhibition of viability in test [6] was 7.5% (inactive). Besides, the values for the viability decrease (inhibition) in test [7] and in test [8] were -4.5% (inactive) and -0.5% (inactive), respectively.

For the molecule `CC(O)CCCCn1c(=O)c2c(ncn2C)n(C)c1=O` (stereo not given), the nuclear beta-catenin stimulation is -0.6% (inactive) in test [1] (at 10 µM) and 3.3% in test [1] (stimulation, at 2 µM). Besides, the insulin secretion stimulation in test [2] is 3.75% (inactive). For the same molecule, the viability decrease in test [3] is 15.3% (inactive). In test [4], the tube area decrease is -9.4% (inactive). For the same molecule, in test [5], the GLP1 secretion stimulation is -3.4% (inactive). Also, the inhibition of viability in test [6] is 0.8% (inactive). Also, the values for the viability decrease (inhibition) in test [7] and in test [8] were 3.8% (inactive) and 6.4% (inactive), respectively.

With `CCCCCCCCCCCCCCCCCCCCCC(=O)Nc1ccn([C@@H]2O[C@H](CO)[C@@H](O)[C@H]2O)c(=O)n1`, the nuclear beta-catenin stimulation in test [1] (at 10 µM) is 4.1% (inactive); in test [1] (stimulation, at 2 µM), -0.9%. Besides, the insulin secretion stimulation in test [2] is 3.05% (inactive). Also, the viability decrease in test [3] is 48.1% (inactive). For the same molecule, the tube area decrease in test [4] was 51.7% (active). In test [5], the GLP1 secretion stimulation was -1.6% (inactive). In addition, the inhibition of viability in test [6] was 39.5% (inactive). Further, the viability decrease (inhibition) in test [7] was 40.5% (inactive); in test [8] it was 15% (inactive).

(Values after PubChem BioAssay.)
